This passage reports activity, negative = inhibition and Potency results from PubChem BioAssay (NCATS).

Structures are written as SMILES. Records with an inconclusive call do not appear. Values without a mark were called inactive. The source made the active and inactive calls. Calls come from the whole dose curve; as a rule, active = well fitted inhibition curve with a large enough effect; inconclusive = small, poorly fitted or top-dose-only effect; inactive = flat fitted curve, though single readings scatter.
Potency is the fitted concentration of half-maximal effect.

A short description of one test: qHTS profiling for inhibitors of Plasmodium falciparum proliferation (AID 504749).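 For activity, negative = inhibition: 0% = DMSO vehicle and full inhibition = artemisinin control.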 Note: nearly all actives have a fitted effect of over 60% in size. To be noted: P. falciparum in erythrocytes, SYBR Green DNA, 72 h; at 12.8 µM (top of the series); parasite line A. From the text:
NIH National Institute of Allergy and Infectious Diseases [NIAID] NIH Chemical Genomics Center [NCGC] MLPCN Grant: None Assay Provider: Xinzhuan Su, NIAID NCGC Assay Overview: Plasmodium falciparum is a virulent malarial parasite that kills 1-2 million people worldwide each year. Transmitted by mosquitoes, the sporozoite form of the parasite enters the blood stream to infect hepatocytes, where they become merozoites that infect red blood cells (erythrocytes). Within erythrocytes, merozoites begin a […] cycle of growth and division, after which the parasite is released to infect new red blood cells. Gametocytes, which form within erythrocytes as well, circulate in the bloodstream and are ingested by the mosquito, thereby completing the life cycle. To profile malarial isolates for differential chemical responses and to identify inhibitors of malarial growth, an assay that measures P. falciparum growth and replication within erythrocytes was employed. This assay uses a DNA binding fluorescent dye (SYBR Green) to detect parasite DNA following cell lysis. Because mature erythrocytes lack DNA, only Plasmodium-derived DNA is detected.
NCGC Assay Protocol Summary: The SYBR Green viability assay was adapted from a method described previously (Plouffe et al., 2008). For screening 3 ul culture medium was dispensed into 1536 well black clear bottom plates (Aurora Biotechnologies) using a Multidrop Combi (Thermo Fisher Scientific Inc.), 23 nL compounds in DMSO were added by a pin tool (Kalypsys), and 5 ul of erythrocytes infected with P. falciparum (0.3% parasitemia, 2.5% hematocrit final concentration) were added. The plates were incubated at 37 C in a humidified incubator in 5% CO2 for 72 h, and 2 ul lysis buffer (20 mM Tris HCl, 10 mM EDTA, 0.16% saponin, 1.6% triton X, 10X SYBR Green I supplied as 10,000X […] by Invitrogen) was added to each well. The plates were mixed for 25 sec with gentle shaking and incubated overnight at room temperature in the dark. The following morning, fluorescence intensity at 485(14) nm excitation and 535(25) nm emission wavelengths was measured on an EnVision (Perkin Elmer) plate reader. Plate reads were normalized relative to the control inhibitor (0.29 uM artemisinin) and vehicle (DMSO) wells present on each plate and then corrected by an algorithm using vehicle-only control plates at the beginning and end of the compound plate stack.
(In general: qHTS replaces the single test concentration by a dilution series.)
In the case of `O=C(O)c1ccccc1-c1c2cc(Br)c(=O)cc-2oc2[c]([Hg])c(O)c(Br)cc12`, the activity, negative = inhibition was 23.4%.

The same test, now with this note: P. falciparum in erythrocytes, SYBR Green DNA, 72 h; at 12.8 µM (top of the series); parasite line B.
For `O=C(O)c1ccccc1-c1c2cc(Br)c(=O)cc-2oc2[c]([Hg])c(O)c(Br)cc12`, the activity, negative = inhibition is 5.61%.

The test is the same for the next values; noted with them: P. falciparum in erythrocytes, SYBR Green DNA, 72 h; at 28.7 µM (top of the series); parasite line A.
Turning to `C[N+](C)(C)CC(=O)[O-]`, the activity, negative = inhibition is 11.4%.

`CCN1C[C@]2(COC)[C@H](O)C[C@H](OC)[C@]34C1C([C@H](OC)[C@H]23)[C@]1(OC(C)=O)C2[C@@H](OC(=O)c3ccccc3)C(O)(C[C@H]24)[C@@H](OC)[C@@H]1O`: the activity, negative = inhibition was -2.64%.

`CCN(CC)CCO[C@H]1CC[C@@]2(C)C(=CC[C@@H]3[C@H]2CC[C@]2(C)C(=O)CC[C@H]32)C1`: the activity, negative = inhibition is -0.0219%.

Regarding `CO[C@H]1[C@@H](O)CC(OC2[C@@H](O)CC(OC3[C@@H](O)C[C@H](OC4CC[C@@]5(C)C(CCC6C5CC(O)[C@]5(C)[C@H](C7=CC(=O)OC7)CCC65O)C4)O[C@@H]3C)O[C@@H]2C)O[C@@H]1C` (stereo partly specified), the activity, negative = inhibition is -4.67%.

Still in this test, the particulars now being: P. falciparum in erythrocytes, SYBR Green DNA, 72 h; at 28.7 µM (top of the series); parasite line B.
In the case of `C[N+](C)(C)CC(=O)[O-]`, the activity, negative = inhibition was 8.81%.

Turning to `CCN1C[C@]2(COC)[C@H](O)C[C@H](OC)[C@]34C1C([C@H](OC)[C@H]23)[C@]1(OC(C)=O)C2[C@@H](OC(=O)c3ccccc3)C(O)(C[C@H]24)[C@@H](OC)[C@@H]1O`, the activity, negative = inhibition was -26.7%.

In the case of `CCN(CC)CCO[C@H]1CC[C@@]2(C)C(=CC[C@@H]3[C@H]2CC[C@]2(C)C(=O)CC[C@H]32)C1`, the activity, negative = inhibition was 10.7%.

Regarding `CO[C@H]1[C@@H](O)CC(OC2[C@@H](O)CC(OC3[C@@H](O)C[C@H](OC4CC[C@@]5(C)C(CCC6C5CC(O)[C@]5(C)[C@H](C7=CC(=O)OC7)CCC65O)C4)O[C@@H]3C)O[C@@H]2C)O[C@@H]1C` (stereo partly specified), the activity, negative = inhibition was 10.4%.

Still in this test, the particulars now being: P. falciparum in erythrocytes, SYBR Green DNA, 72 h; parasite line A.
For `CCCCCCCCCC[N+](C)(C)CCCCCCCCCC`, the Potency is 5.01 µM (active).

Take `CC(C)[C@@]1(NC(=O)[C@H]2CC3c4cccc5[nH]cc(c45)C[C@H]3N(C)C2)O[C@@]2(O)C3CCCN3C(=O)[C@@H](Cc3ccccc3)N2C1=O` (stereo partly specified): the Potency is 6.31 µM (active).

For `Oc1cc[c]([Hg][Cl])cc1`, the Potency was 7.94 µM (active).

The test is the same for the next values; noted with them: P. falciparum in erythrocytes, SYBR Green DNA, 72 h; parasite line B.
As to `CCCCCCCCCC[N+](C)(C)CCCCCCCCCC`, the Potency was 6.31 µM (active).

In the case of `CC(C)[C@@]1(NC(=O)[C@H]2CC3c4cccc5[nH]cc(c45)C[C@H]3N(C)C2)O[C@@]2(O)C3CCCN3C(=O)[C@@H](Cc3ccccc3)N2C1=O` (stereo partly specified), the Potency is 5.01 µM (active).

Regarding `Oc1cc[c]([Hg][Cl])cc1`, the Potency is 10 µM (active).
